PubChem BioAssay AID1053175 (ICCB-Longwood Screening Facility, Harvard Medical School, 2014)
Several values for one entry are separate records, joined by “and”; a condition that tells them apart may be missing. Equal entries are not always repeated. Among all 330,000 compounds or so, about 700 (0.21%) were called active.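 Rule for the calls: active = OD600 absorbance below the run mean of sample wells minus 3.6 SD, in any replicate (cut at about 0.56 in these data); inactive = the rest.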 Many of the other results were omitted from the sample, so actives are more common in it than they were.

Test: antibacterial activity against Escherichia coli – OD600, primary screen (AID 1053175)
Settings: Escherichia coli growth, OD600, 23 h; active compounds read low

OD600 absorbance, inactive:
Nc1nnnn1N=Cc1ccc(O)cc1 0.733
CN1C(=O)C2C(C=Cc3ccccc3)N3C(=O)CN(Cc4ccc(-c5ccccc5)cc4)C(=O)[C@@]3(Cc3ccccc3)C2C1=O (stereo partly specified) 0.678
CCc1c(Nc2ccccc2C)nc(N)[nH]c1=O 0.675
CC(=NNC(=O)c1cccc(S(=O)(=O)N2CCCC2)c1)c1ccco1 0.651
O=C(CCCN1C(=O)CCC1=O)Nc1ccc(Cl)c(C(F)(F)F)c1 0.702
COC(=O)NN=Cc1c[nH]c2ccccc12 0.738
CCc1n[nH]c(=S)n1N=Cc1c(O)ccc2ccccc12 0.677
C[C@@]12C(=O)Nc3cc(Cl)ccc3C(=O)N1C1c3cc(Cl)ccc3OCC1C2c1ccccc1 (stereo partly specified) 0.696
CC1(C)CC2CC(C)(CN2C=Nc2sc3c(c2C#N)CC(C)(C)NC3(C)C)C1 (stereo unspecified) 0.649
COc1ccc(C(=O)ON=C2CCS(=O)(=O)c3sccc32)cc1 0.66
CCOC1OC(C(=O)NCc2nc3ccccc3[nH]2)=CC(c2cn(C(C)=O)c3ccccc23)C1CCCO (stereo unspecified) 0.677 and 0.601
O=C(Nc1ccc(C(=O)N2CCOCC2)cc1)Nc1cccc(C(F)(F)F)c1 0.664
CCCC(O)c1cc2cc(OC)c(OC)cc2c(=O)o1 (stereo unspecified) 0.667
COC(=O)[C@]1(Cc2ccccc2)NC(c2ccc(-c3cc(C(C)=O)cs3)cc2)C2C(=O)N(C)C(=O)C21 (stereo partly specified) 0.738
COc1cc(C(=O)ON=C2C=CC(=O)C=C2C)cc(OC)c1OC 0.685
C[C@]12C(=O)N(c3cccc(F)c3)C(=O)N1C1c3ccccc3OCC1C2c1ccccc1 (stereo partly specified) 0.707 and 0.703
CCNC(=S)N1CCN(C(=O)c2ccco2)CC1 0.73
O=C(NN=Cc1ccco1)c1cccs1 0.606
Cc1ccc(C)c(-c2cc(C(=O)NN=Cc3cccnc3)c3ccccc3n2)c1 0.67
CNc1nc(C)nc(NN=Cc2ccccc2)n1 0.682
CC(C)(C)NC(=O)CCN(N=Cc1ccccc1F)C1=NS(=O)(=O)c2ccccc21 0.627
CC1CN(C(=S)Nc2ccccc2F)CC(C)O1 (stereo unspecified) 0.662
CCn1c(/C=C/c2ccc([N+](=O)[O-])o2)nc2ccccc2c1=O 0.629
CCC1=C(OC(=O)N(CC)CC)N2C(=O)OC(=NCC(=O)OC)[C@]2(C)C2C1=CCC1C(=O)NC(=O)C12 (stereo partly specified) 0.617
O=C(NN=Cc1c[nH]c2ccccc12)c1ccc(O)c(O)c1 0.695
Cc1cccc(NC(=S)NC23CN4CN(CN(C4)C2)C3)c1 0.691
S=C(Nc1cccc(Cl)c1)Nc1ccc2c(c1)OCCO2 0.613
CC(NC(=O)COc1ccc(C=NNC(=O)C(=O)Nc2ccccc2Br)cc1)c1ccccc1 (stereo unspecified) 0.788
c1ccc(Cc2ccc(OCCn3ccnc3)cc2)cc1 0.583
Cc1csc(NC(=S)Nc2cccc(Cl)c2)n1 0.618
O=C(Nc1cccc(O)c1)c1ccc(C(=O)c2ccccc2)o1 0.71
COc1cc(C=NNC(=O)c2ccncc2)ccc1OC(=O)c1cccc(Br)c1 0.605
CC(=O)NC(=S)Nc1ccc(NC(=S)NC(=O)c2ccc([N+](=O)[O-])cc2)cc1 0.699
CC(C)(C)OC(=O)C1=C(CO)CS[C@@H]2[C@H](NC(=O)Cc3ccccc3)C(=O)N12 0.72
COC(=O)C1=C(C)N(Cc2ccco2)C(=O)NC1c1cccc(C(F)(F)F)c1 (stereo unspecified) 0.7
CCCCn1c(C=NNc2nc3ccccc3[nH]2)nc2ccccc21 0.684
O=C(NN=Cc1ccoc1)c1ccc([N+](=O)[O-])cc1 0.694
O=C(C=Cc1ccccc1)NCCSCc1ccccc1Cl 0.63
C=Cc1ccc(C2=CC(=O)CC(c3ccc(OC)cc3)C2)cc1 (stereo unspecified) 0.663
O=C(C=CNNC(=O)c1ccccc1)c1ccc(Br)cc1 0.66
COc1ccc(C2C3C(=O)N(C(C)(C)C)C(=O)C3[C@]3(C)C(=O)N(c4cccc(C)c4)C(=O)N23)cc1 (stereo partly specified) 0.681
COc1cc(C=NNC(=O)c2ccc3c(c2)OCCO3)cc(Br)c1O 0.712
C=CCc1cc(C)ccc1OCCCn1ccnc1 0.666
O=C(Nc1cc(Cl)cc(Cl)c1)C(NCCCO)c1ccccc1 (stereo unspecified) 0.697
Cc1ccc(NCC(=O)NN=Cc2ccc([N+](=O)[O-])o2)cc1 0.564
CC(NC(=O)C(=O)NN=Cc1ccc(Cl)cc1)c1ccccc1 (stereo unspecified) 0.673
CC(=NNS(=O)(=O)c1ccc(Br)cc1)c1ccc(-n2ccnc2)cc1 0.734
COC(=O)c1ccc(C=NNC(=O)C2CC(=O)N(c3ccc(F)cc3)C2)cc1 (stereo unspecified) 0.657
CCOC(=O)C1C2COc3ccccc3C2N2C(=O)N(c3cccc(Cl)c3)C(=O)[C@@]12C (stereo partly specified) 0.65 and 0.728
CCOc1ccc(Br)cc1C(=O)NN=Cc1c[nH]c2ccccc12 0.686
Cc1ccc(C(=O)NN=Cc2c[nH]c3ccccc23)o1 0.69
CCOC(=O)C1(CCOc2ccccc2)CCN(Cc2cc(OC)c(O)cc2Cl)CC1 0.602
CCNC1CC(C)S(=O)(=O)c2sc(S(N)(=O)=O)cc21 (stereo unspecified) 0.681
O=C(Nc1ccc(Br)cn1)c1ccc([N+](=O)[O-])o1 0.518
O=C(Nc1nnc(COc2ccccc2)s1)Nc1ccccc1F 0.649
Cc1cccc(C(=O)OCC(=O)NC(C)C2CC3CCC2C3)c1O (stereo unspecified) 0.676
CCc1noc(C)c1C(=O)NNC(=O)c1ccc(F)cc1 0.692
CC(C)C[C@H](NC(=O)Nc1cccc(C(F)(F)F)c1)C(=O)O 0.689
CN(C)c1ccc(C=NNC(=O)Cn2nnc3ccccc32)cc1 0.725
ON=Cc1cccn1-c1nccs1 0.697
COC(=O)c1cccc(C23CC4(C2)C(CN(CC2CCCCC2)C4c2ccccc2)C3c2ccccc2)c1 (stereo unspecified) 0.699
O=C(NCc1ccccc1)C1=CC(c2ccccc2)CC(OCCCCO)O1 (stereo unspecified) 0.622
CCn1cc(C(=O)NCCC(=O)NCCO)c(=O)c2cc3c(cc21)OCO3 0.65
Cc1cc(C)cc(C(=O)NC2C(=O)N3C(C(=O)O)=C(CSc4nnc(C)s4)CSC23)c1 (stereo unspecified) 0.684
CC(C)(C)C(=O)C=c1[nH]c(=O)c(=Cc2ccccc2F)s1 0.718
O=C(CCNc1n[nH]c(=O)[nH]c1=O)NN=Cc1ccc(Cl)cc1 0.691
Fc1cccc(CCN2CCNCC2Cc2ccccc2)c1 (stereo unspecified) 0.658
COc1ccc(OC)c(C=Nn2c(-c3n[nH]c4c3CCC4)n[nH]c2=S)c1 0.697

OD600 absorbance, active:
OC(CNCC1CCCO1)Cn1c2ccc(Br)cc2c2cc(Br)ccc21 (stereo unspecified) 0.547
Cn1ccc(=Nc2ccc(NC(=O)c3ccc(N=c4ccn(C)c5ccc([N+](=O)[O-])cc45)cc3)cc2)cc1 0.104
CCN1/C(=C/c2ccc3ccc(C)cc3[n+]2CC)Sc2ccccc21 0.506
Cc1cccc(NC(=S)Nc2ccc(Cl)c(Cl)c2)c1 0.495
CCC(C)N1CCC2(CC1)N=c1c(c3c4c5c(C)c(O)c3c(O)c1=NC(=O)C(C)=CC=CC(C)C(O)C(C)C(O)C(C)C(OC(C)=O)C(C)C(OC)C=CO[C@@](C)(O5)C4=O)N2 (stereo partly specified) 0.076
COC(=O)c1cc(C(=O)NC(C)C2CC3CCC2C3)cc([N+](=O)[O-])c1 (stereo unspecified) 0.52
O=C(CC(O)(C(F)(F)F)C(F)(F)F)Nc1ccc(Cl)c(Cl)c1 0.329
Cc1c(CN2CCC(CO)(CCOc3ccccc3)CC2)[nH]c2ccc(Cl)cc12 0.527
Cc1nnc(NN=Cc2ccccn2)[nH]c1=O 0.466
Cc1nnc(SCC2=C(C(=O)O)N3C(=O)C(NC(=O)Cn4nc(C)c(Cl)c4C)C3SC2)s1 (stereo unspecified) 0.488
C/[N+]([O-])=C\c1ccc([N+](=O)[O-])o1 0.0665
CCc1ccc(-c2nn(-c3ccccc3)cc2CSC(=N)N)cc1 0.201
CC(=O)c1c(C)n([O-])c2ccccc2[n+]1=O 0.186
